Source: PubChem BioAssay (NCI)
The panel holds about 83,000 compounds, 20% with a hit somewhere; the sample as a whole holds those more often.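 Activity criterion: percent growth below 10, measured after cells in 96-well plates were exposed to a single compound concentration for 48 hours.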 Unmarked numbers belong to inactive results. Activity calls are given as the source filed them.

system: HL-60(TB) leukemia; assay: NCI-60 one-dose screen, 48 h (100 = growth as untreated, 0 = no growth, -100 = all killed); settings: 10 µM unless noted

Row | SMILES | growth
1 | O=C(CN1C=NC2C(N3CCOCC3)=NC=NC21)c1cccc2ccccc12 (centres undefined) | 103%
2 | Cc1ccc2c(c1)CC(O)CC1C(=O)N(CCO)CC(=O)N21 (centres undefined) | 96.9%
3 | CCCCCCCCCCCC[n+]1ccccc1 (tested in a mixture with another compound) | -77.6% (active)
4 | Nc1c(C(=O)Nc2cccc(C(F)(F)F)c2)sc2nc3c(cc12)C(O)CCC3 (centres undefined) | -0.216% (active)
5 | C/C(=C/CCC(C)[C@@H]1CC[C@]2(C)C3=C(CC[C@@]12C)[C@@]1(C)CCC(=O)C(C)(C)[C@@H]1CC3)C(=O)O (some centres undefined) | -58.8% (active)
6 | CCn1cc(CNc2ccc(C(=O)Nc3cc4cc(OC)c(OC)cc4c(C)n3)cc2)c(C)n1 | 0.232% (active)
7 | COc1cc(OCc2cccc(-c3ccc(C(O)c4nccs4)cc3)c2C)cc(OC)c1C=O (centres undefined) | 43.5%
8 | CCOC(=O)NC(C)C | 68%
9 | CCC1CN2C(=N1)c1ccccc1-c1cc(Cl)ccc12 (centres undefined) | 2.51% (active)
10 | COc1ccc(CNc2c3ccccc3nc3ccccc23)c(OC)c1 | 36.9%
11 | CCN(CC)c1ccc(/C=C/C2=[N+](C)c3ccccc3C2(C)C)cc1 | 11.3%
12 | Cn1cc(-c2nc(-c3cn(C)c4ncccc34)cs2)c2cc(F)ccc21 | 30.7%
13 | Cn1c(=O)c(S(=O)(=O)c2ccccc2)cc2ccc3c(cnn3-c3ccc(Cl)cc3)c21 | 90.2%
14 | Oc1ccccc1N=Cc1ccccc1 | 84.2%
15 | CCOC(=O)n1cnc2c(Cl)ncnc21 | 106%
16 | CCCCCCCCCC1=NC(C)(C)CN1C(C)(C)CO | -20.8% (active)
17 | COC(=O)N[C@@H](C)CNc1nccc(-c2cn(C(C)C)nc2-c2cc(Cl)cc(NS(C)(=O)=O)c2F)n1 | 26.6%
18 | CCCC1C(C(=O)OCC)=C(N)Oc2cc(O)ccc21 (centres undefined) | 102%
19 | NC(=O)c1cc(I)ccc1NC(=O)COc1ccccc1 | -20.5% (active)
20 | O=C(Cn1cccc(Nc2ccccc2)c1=O)Nc1ccccc1 | 118%
21 | C1=C\COCc2cc(ccc2OCCN2CCCC2)Nc2nccc(n2)-c2cccc(c2)COC/1 | -34.6% (active)
22 | O=c1c2c3c(sc2nc(N/N=C/c2cn(-c4ccccc4)nc2-c2ccc(Cl)cc2)n1Cc1ccccc1)CCCC3 | -32.4% (active)
23 | Cc1ccc(C(=O)Nc2nc3c(s2)CN(Cc2ccccc2)CC3)cn1 | 92.6%
24 | C=C1CC[C@@H]2[C@@](C)(CCC[C@]2(C)C(=O)O)[C@@H]1CC[C@H](CO)CCO | 93.7%
